# The whole screen tested about 240,000 compounds, of which about 20 (0.008%) were called active. Not shown: some 1% with an inconclusive outcome. Not all results are given here. Unmarked numbers belong to inactive results. Calls follow the shape of the dose curve; as a rule, active = well fitted inhibition curve with a large enough effect; inconclusive = small, poorly fitted or top-dose-only effect, or effect the other way; inactive = flat fitted curve, though single readings scatter.
# Biological target: Alpha-galactosidase A (Homo sapiens) (UniProt P06280)
# Assay: qHTS Assay for Inhibitors and Activators of Human alpha-Galactosidase From Spleen Homogenate;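 also: 0% = enzyme with vehicle and -100% = no enzyme basal signal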
# Settings: 4MU-alpha-Gal fluorescence, 40 min; series mostly up to 80 µM; activity change, negative = inhibition: at the top concentration
# Text: NIH Chemical Genomics Center [NCGC] NIH Molecular Libraries Probe Production Centers Network [MLPCN] MLPCN Grant: R03 MH084842-01 Assay Submitter (PI): Wei Zheng NCGC Assay Overview: Alpha-galactosidase is a homodimeric glycoprotein that hydrolyzes the terminal alpha-galactosyl moieties from glycolipids and glycoproteins. Deficiency of this enzyme results in Fabry Disease with progressive accumulation of globotriaosylceramide and other glycosphingolipids in vascular endothelial cells that causes renal failure, myocardial infarction and stroke, and premature death in patients. It has been reported that the improper folding and trafficking of alpha-galactosidase resulting from genetic mutations may account for a significant number of Fabry patients. […] We optimized this alpha-galactosidase assay in 1536-well plate format for identification of novel small molecule inhibitors or activators with structures other than the sugar analogs in order to develop new pharmacological chaperones. In particular, this assay is directed towards discovering compounds active in more natural setting, tissue homogenate, that may have been missed by screens of the purified enzyme under more stringent conditions.
# NCGC Assay Protocol Summary: This is a fluorogenic enzyme assay with 4-methylumbelliferyl-alpha-D-galactopyranoside as the substrate and human spleen homogenate containing alpha-galactosidase as the enzyme preparation. Upon hydrolysis of this fluorogenic substrate, the resulting product, 4-methylumbelliferone (which excites at 365 nm and emits at 440 nm) can be detected by a fluorescence plate reader. Data were normalized to the controls for basal activity (without enzyme) and 100% activity (with enzyme). The AC50 values were determined from concentration-response data modeled with the standard Hill equation. Assay buffer: 50 mM citric acid (titrated with potassium phosphate to pH 5.0), 0.01% Tween-20 (pH 5.0 is an optimal condition for this enzyme assay) 1536-well assay protocol for the alpha-galactosidase from human spleen homogenate: (1) Add 2 ul/well spleen homogenate (1 ug) (2) Add 23 nL compounds in DMSO solution. The final titration was 0.5 nM to 58 uM. (3) Add 2 ul of substrate (1 mM final) (4) Incubate at 37C for 40 min (5) Add 2 ul stop solution (1M NaOH and 1M Glycine mixture, pH 10) (6) Detect the assay plate in a ViewLux plate reader (PerkinElmer) with Ex=365 nm and Em=440nm. Keywords: Alpha-galactosidase, Fabry Disease, pharmacological chaperone, chaperone therapy, high throughput screening, alpha- galactosidase inhibitor, MLSMR, MLSCN, NIH Roadmap, qHTS and NCGC
# Chain of Alpha-galactosidase A (Homo sapiens) (P06280 32-429 limits assumed): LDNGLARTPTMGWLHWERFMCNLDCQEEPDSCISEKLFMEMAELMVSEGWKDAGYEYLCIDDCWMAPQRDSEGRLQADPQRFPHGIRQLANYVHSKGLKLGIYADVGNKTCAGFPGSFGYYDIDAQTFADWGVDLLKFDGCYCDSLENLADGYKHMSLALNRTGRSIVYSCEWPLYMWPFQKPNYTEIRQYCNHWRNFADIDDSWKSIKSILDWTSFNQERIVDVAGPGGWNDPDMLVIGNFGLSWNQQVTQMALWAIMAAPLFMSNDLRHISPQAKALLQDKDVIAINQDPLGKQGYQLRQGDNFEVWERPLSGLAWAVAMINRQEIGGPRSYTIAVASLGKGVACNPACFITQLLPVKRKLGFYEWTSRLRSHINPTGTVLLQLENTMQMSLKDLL
row,SMILES,"activity change, negative = inhibition"
1,CSc1ccc(S(=O)(=O)Nc2cccc(F)c2)cc1,3.92%
2,COC(=O)c1ccc(C(NC(=O)OCc2ccccc2)/C(F)=C/[C@@H](C)C(=O)O)cc1 (stereo not given in full),-4.12%
3,Cc1ccc(-c2csc(N(Cc3ccco3)C(=O)c3cccs3)n2)cc1,2.51%
4,O=C(Nc1cc(C(=O)Nc2ccc(S(=O)(=O)O)cc2)cc(C(=O)Nc2ccc(S(=O)(=O)O)cc2)c1)Nc1cc(C(=O)Nc2ccc(S(=O)(=O)O)cc2)cc(C(=O)Nc2ccc(S(=O)(=O)O)cc2)c1,3.78%
5,Cc1ccccc1OCCC(=O)OCC(=O)NC(C)c1ccccc1 (stereo not given),1.89%
6,CC[C@H](C)[C@H](NC(=O)[C@H](Cc1ccc(O)cc1)NC(=O)[C@@H](NC(=O)[C@H](CCCN=C(N)N)NC(=O)[C@@H](N)CC(=O)O)C(C)C)C(=O)N[C@@H](Cc1cnc[nH]1)C(=O)N1CCC[C@H]1C(=O)N[C@@H](Cc1ccccc1)C(=O)O,-0.483%
7,CC(=O)Nc1ccc(S(=O)(=O)N2N=NC3C2C2CC4C3(CN(C(=O)OC(C)(C)C)S4(=O)=O)O2)cc1 (stereo not given),-1.71%
8,CSCCC(NC(=O)c1cc([N+](=O)[O-])cc([N+](=O)[O-])c1)c1nc2ccccc2[nH]1 (stereo not given),18.7%
9,CCOc1c2ccc(C(=O)NC3CCCc4ccccc43)cc2nn1CC (stereo not given),5.93%
10,Cc1cc(C)c(NC(=O)C[N+](C)(C)CC(O)COc2cccc3ccccc23)c(C)c1 (stereo not given),-14%
11,CCOC(=O)Cc1csc(SCc2cc(=O)oc3cc(O)ccc23)n1,9.37%
12,CC1(C)CC(=O)c2cnc3nc4ccccc4n3c2C1,7.68%
13,COCC1CCCN(Cc2cn[nH]c2-c2cc3ccccc3o2)C1 (stereo not given),-8.79%
14,Cc1cc(Cl)ccc1C(=O)C1CCCN(C(=O)CCN2CCCO2)C1 (stereo not given),-13%
15,CC(C)Cn1c(N)c(C(=O)COC(=O)CN2C(=O)C3CC=CCC3C2=O)c(=O)n(C)c1=O (stereo not given),1.23%
16,O=C(NNc1ccccc1Cl)C(O)(c1cccc(C(F)(F)F)c1)c1cccc(C(F)(F)F)c1,-3.52%
17,O=C(NCc1ccccn1)[C@]1(C(F)(F)F)C[C@H](CCc2ccccc2)CCCO1,2.9%
18,Cc1cccc(C)c1N1CCN(S(=O)(=O)N2CCCCC2)CC1,5.18%
19,Cc1cccc2nc(CSc3nc4[nH]ncc4c(=O)n3-c3cccc(Cl)c3)cc(=O)n12,5.01%
20,N#Cc1ncc(C(F)(F)F)cc1Oc1cccnc1,-18%
21,CNC(=O)[C@]1(C(F)(F)F)C[C@H](CCc2ccccc2)CCCO1,-17.7%
22,COc1ccc(C[C@H](C(=O)O)N2C(=O)c3ccc(C(=O)O)cc3C2=O)cc1,-9.39%
23,Cc1ccccc1N(C(=O)Cc1cccs1)C(C(=O)NC1CCCCC1)c1cn(C)nc1C (stereo not given),-4.95%

row,SMILES,"activity change, negative = inhibition"
1,C[C@@H]1O[C@@H](OC[C@H]2O[C@@H](Oc3cc(O)c4c(c3)O[C@H](c3ccc(O)c(O)c3)CC4=O)[C@H](O)[C@@H](O)[C@@H]2O)[C@H](O)[C@H](O)[C@H]1O,3.44%
2,CCOC(=O)C1CCN(c2c(Nc3cc(C)cc(C)c3)c(=O)c2=O)CC1,-0.907%
3,NC(=O)NC(=O)CSc1nc2cc([N+](=O)[O-])ccc2n1-c1cccc(C(F)(F)F)c1,-1.63%
4,C[C@H]1CCC[C@@]2(C)CCCC[C@]12O,2.2%
5,C=C1CCN(C(CC(C)C)C(=O)NCc2cc(OC)c(OC)c(OC)c2)S(=O)(=O)c2ccccc21 (stereo not given),-16.2%
6,COc1ccc(C2/C=C\CN(Cc3ccco3)C(C)C(=O)N2Cc2ccc(F)cc2)cc1 (stereo not given),4.4%
7,COc1cc(C2OC(c3cc(OC)c(OC)c(OC)c3)C(C)C2C)cc(OC)c1OC (stereo not given),5.9%
8,COc1ccc(CN(C(=O)CSc2nnc(-c3ccc(OC)c(OC)c3)o2)c2ccc(F)cc2)cc1,10%
9,C=CCC(C)(O)c1ccco1 (stereo not given),-6.7%
10,CCCCCNC(=O)c1cccnc1SCC(=O)Nc1ccccc1OC,-4.08%
11,CC1(C)CC(N2CCN(C(c3ccccc3)c3ccccc3)CC2)=CC(=[N+]2CCCCC2)C1,3.27%
12,COc1ccccc1C(=O)N1CCN=C1SCc1cccnc1,0.71%
13,O=C(NCCCn1ccnc1)c1cc(-c2ccccc2)on1,-0.698%
14,C=C(C)C1CC=C(C)C(O)C1 (stereo not given),inactive
15,C=CCN1c2ccccc2[C@]23C[C@@H](C(=O)OC)N(S(=O)(=O)c4ccc([N+](=O)[O-])cc4)C2=NC(C(=O)OC)=C(C(=O)OC)[C@H]13,-4.05% [at 17.5 µM]
16,[O-][n+]1onc2c1CCc1[nH]c(-c3ccccc3)nc1-2,1.23%
17,CC(=O)CC(c1ccccc1)C1C(=O)Oc2ccccc2C1=O (stereo not given),-10.1%
18,Cc1nn(C)c(C(=O)NNC(=S)NC2CCCCC2)c1Cl,2.34%
19,NCCCCC(N)C(=O)O (stereo not given),2.41%
20,Cn1c(SCC(=O)N/N=C/c2ccc(O)c(O)c2)nc2ccccc21,3.66%
21,O=c1cc(-c2ccc(O)cc2)oc2c([C@@H]3O[C@H](CO)[C@@H](O)[C@H](O)[C@H]3O)c(O)cc(O)c12,-17.6%
22,CCN(CC)c1ccc(/C=N/NC(=O)c2cnccn2)c(O)c1,-14.2%
